Test results reported in PubChem BioAssay (NCI).
About 83,000 compounds went through this panel and 20% of them were active in at least one assay; those are over-represented in the sample as a whole.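 How to read the values: 0–100, growth inhibition (40 = 60% inhibited); 0, no net growth; -100 to 0, cell death (-40 = 40% of starting cells died; -100 = all dead).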 Active and inactive are the calls of the source. Rule for the calls: active = growth percent below 10; inactive = the rest.

Legend:
Assay in all cases: NCI-60 one-dose screen, 48 h (100 = growth as untreated, 0 = no growth, -100 = all killed)
Conditions in all cases: 10 µM unless noted
[1] = tested on: NCI-H23 lung
[2] = tested on: NCI-H226 lung
[3] = tested on: NCI-H322M lung
[4] = tested on: HOP-62 NSCLC
[5] = tested on: NCI-H460 lung
[6] = tested on: HOP-92 NSCLC
[7] = tested on: NCI-H522 lung
[8] = tested on: A549/ATCC NSCLC
[9] = tested on: 786-0 renal
[10] = tested on: COLO 205 colon
[11] = tested on: DU-145 prostate
[12] = tested on: K-562 leukemia
[13] = tested on: MALME-3M melanoma
[14] = tested on: MDA-MB-231 breast
[15] = tested on: RXF 393 renal
[16] = tested on: SF-268 CNS
[17] = tested on: SF-295 CNS
[18] = tested on: SF-539 CNS
[19] = tested on: UACC-257 melanoma
[20] = tested on: M14 melanoma

Measured: growth

Cc1cc(C)nc(SC2=C(Nc3ccc(C)c(Cl)c3)C(=O)N(Cc3ccccc3)C2=O)n1
active: [6] -4.65% [30 µM] | [17] -3.52% [30 µM]
inactive: [1] 62.4% [30 µM] | [2] 74.5% [30 µM] | [3] 82% [30 µM] | [4] 86.9% [30 µM] | [5] 52.4% [30 µM] | [7] 73.8% [30 µM] | [8] 41.2% [30 µM] | [9] 68.6% [30 µM] | [10] 81.2% [30 µM] | [11] 87.8% [30 µM] | [12] 32.5% [30 µM] | [13] 66.4% [30 µM] | [14] 39.1% [30 µM] | [15] 51.4% [30 µM] | [16] 64.6% [30 µM] | [18] 85.8% [30 µM] | [19] 67.4% [30 µM] | [20] 64% [30 µM]

O=C1CSC(=S)N1CCc1ccc(O)cc1
inactive: [1] 95% | [2] 108% | [3] 98.1% | [4] 85.2% | [5] 99% | [6] 66.9% | [7] 46.8% | [8] 96.7% | [9] 40% | [10] 106% | [11] 33.5% | [12] 58.2% | [13] 85.3% | [14] 91.3% | [15] 95.9% | [16] 86.2% | [17] 97.5% | [18] 85.2% | [19] 92% | [20] 87.9%

Nc1n[nH]c2ccc([C@@H]3Nc4cc5c(cc4[C@H]4C6CCC(C6)[C@@H]34)C(=O)NC5)cc12 (stereo not given in full)
active: [2] 4.99% | [5] 1.7% | [10] -40.1% | [11] -17.9% | [12] 7.25% | [18] -24.9% | [20] 7.72%
inactive: [1] 28.3% | [3] 42.1% | [4] 39.4% | [6] 75.3% | [7] 16.9% | [8] 26.4% | [9] 17.3% | [13] 49.8% | [14] 37.9% | [15] 27.1% | [16] 22.8% | [17] 10.8% | [19] 76.7%

CC1=C[C@H]2c3c(c(O)c(O)c4oc(-c5ccccc5)cc(=O)c34)[C@H](c3cc(O)c(O)c4oc(-c5ccccc5)cc(=O)c34)[C@H]2C(C)(C)C1
inactive: [19] 12.8%
active: [1] -14.4% | [2] -3.14% | [3] 6.91% | [4] -2.06% | [5] -31.8% | [6] -10% | [7] -12.7% | [8] 2.87% | [9] -22.8% | [10] 4.64% | [11] 9.89% | [12] 2.82% | [13] -12.8% | [14] 5.31% | [15] -26.6% | [16] 5.26% | [17] -18.2% | [18] -10.5% | [20] -28.1%
